In PubChem BioAssay (NCATS):
Inconclusive results are not listed. Unless noted, calls come from the whole dose curve; as a rule, active = well fitted curve in either direction with a large enough effect (not every such curve was filed as active); inconclusive = small, poorly fitted or top-dose-only effect, or another doubt; inactive = flat fitted curve, though single readings scatter.

Legend:
[1] = AP1 Signaling Pathway (AID 357); settings: ME-180 AP-1-bla reporter, EGF-induced, beta-lactamase ratio, 5 h; at 17.2 µM (top of the series) unless noted;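 note: ME-180 reporter cells stimulated with EGF at its EC50 level; % is set by controls: 0 for no effect and ±100 for the full control effect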
In short: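 Titration-series screen for positive or negative modulators of EC50 EGF-induced signaling in ME-180 cells carrying an AP-1-driven beta-lactamase reporter. After 5 hours at 37 degrees Celsius, CCF4 460nm/530nm emission ratio gave %Activity; AC50 values derived.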

[2] = NFAT Signaling Pathway (AID 444); settings: Jurkat NFAT-bla M1, carbachol, beta-lactamase ratio, 5 h; at 17.2 µM (top of the series) unless noted;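 note: carbachol stimulus at about its EC50 of 1 µM final; % is set by controls: 0 for no effect and ±100 for the full control effect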
In short: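 Read-out: CCF4 FRET ratio (460 nm/530 nm) after 1 h RT dye loading, used for %activity and AC50 from titration series. Cells: Jurkat NFAT-β-lactamase/M1 line, treated with compound plus 1 uM carbachol for 5 h, 37 °C.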

[3] = Stat Signaling Pathway (AID 446); settings: ME-180 SIE beta-lactamase reporter, IL-6 stimulated, 5 h; at 17.2 µM (top of the series) unless noted;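 note: ME-180 cervical cancer cells given 40 pM IL-6 alongside compound; SIE-controlled beta-lactamase reporter measured as 460/530 nm FRET emission ratio; % is set by controls: 0 for no effect and ±100 for the full control effect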
In short: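 Reporter line: ME-180 cervical carcinoma, SIE-beta-lactamase. Treatment: compound with 40 pM IL-6, 5 hrs, 37 C, in low-serum OPTI-MEM with 10 mM HEPES pH 7.3. Detection: 460/530 nm fluorescence.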

[4] = biological target: Glucocorticoid receptor (Homo sapiens) (UniProt P04150); assay: GR-GFP Redistribution (AID 450;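 active = compounds whose dose series gives a full or clear partial fitted curve of increased nuclear translocation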; note: potency is the fitted concentration of half-maximal effect); settings: U2OS GR-GFP nuclear translocation, laser cytometry, 2 h; series mostly up to 20.6 µM
Glucocorticoid receptor (Homo sapiens), sequence (P04150 whole entry, looked up): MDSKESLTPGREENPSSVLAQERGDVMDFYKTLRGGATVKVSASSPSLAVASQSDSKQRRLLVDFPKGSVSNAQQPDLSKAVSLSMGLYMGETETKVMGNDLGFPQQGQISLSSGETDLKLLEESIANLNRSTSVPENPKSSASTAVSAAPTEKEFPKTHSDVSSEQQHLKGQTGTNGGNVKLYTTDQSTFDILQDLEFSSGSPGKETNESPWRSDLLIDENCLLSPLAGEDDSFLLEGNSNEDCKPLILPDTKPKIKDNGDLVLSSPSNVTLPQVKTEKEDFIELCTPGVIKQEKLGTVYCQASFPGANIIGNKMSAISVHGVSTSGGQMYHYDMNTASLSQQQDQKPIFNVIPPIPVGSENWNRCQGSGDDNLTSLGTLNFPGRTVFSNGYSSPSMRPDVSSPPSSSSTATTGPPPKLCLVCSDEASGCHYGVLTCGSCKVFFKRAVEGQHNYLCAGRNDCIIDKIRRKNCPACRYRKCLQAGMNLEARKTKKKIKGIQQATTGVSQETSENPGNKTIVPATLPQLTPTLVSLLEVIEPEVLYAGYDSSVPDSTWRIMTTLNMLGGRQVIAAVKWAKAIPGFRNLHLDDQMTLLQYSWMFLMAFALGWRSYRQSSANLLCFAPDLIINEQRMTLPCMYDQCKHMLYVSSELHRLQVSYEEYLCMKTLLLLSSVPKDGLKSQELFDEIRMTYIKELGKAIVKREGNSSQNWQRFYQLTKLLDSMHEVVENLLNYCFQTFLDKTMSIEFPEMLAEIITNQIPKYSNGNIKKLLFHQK

CN1C(=O)NC(c2ccccc2)C2=C1CN(Cc1ccccc1)C2=O (stereo not given)
inactive: activity change, negative = inhibition [1] -1.08% | activity change, negative = inhibition [2] 1.92% | activity, negative = inhibition [3] -9.01% | Potency [4] > 20.6 µM

O=C(OCCN1CCOCC1)c1ccc2c(c1)OCCO2
inactive: activity change, negative = inhibition [1] -10% | activity change, negative = inhibition [2] 19.9% | activity, negative = inhibition [3] 6.54% | Potency [4] > 20.6 µM

CCN(CC)CCCN1C(=O)C(=O)/C(=C(/O)c2ccccc2)C1c1cc(OC)ccc1OC (stereo not given)
inactive: activity change, negative = inhibition [1] 3.34% | activity change, negative = inhibition [2] 7.04% | activity, negative = inhibition [3] 3.31% | Potency [4] > 20.6 µM

CCOC(=O)c1oc2cc(O)cc(C)c2c(=O)c1-c1cscn1
inactive: activity change, negative = inhibition [1] 0.0813% | activity change, negative = inhibition [2] 11.5% | activity, negative = inhibition [3] -0.432% | Potency [4] > 20.6 µM

Cc1nn(CC(=O)NCCN2CCOCC2)c(=O)c2ccccc12
inactive: activity change, negative = inhibition [1] 5.98% | activity change, negative = inhibition [2] 20% | activity, negative = inhibition [3] 8.76% | Potency [4] > 20.6 µM

CNC(=O)c1ncnnc1N(C)C(=O)NCc1ccccc1
inactive: activity change, negative = inhibition [1] -4.45% | activity change, negative = inhibition [2] 4.03% | activity, negative = inhibition [3] 0.797% | Potency [4] > 20.6 µM

CCOC(=O)c1ccc2nc(NC(NC(C)=O)(C(=O)OC)C(F)(F)F)sc2c1 (stereo not given)
inactive: activity change, negative = inhibition [1] -14% | activity change, negative = inhibition [2] -1.54% | activity, negative = inhibition [3] -10.8% | Potency [4] > 20.6 µM

CC(=O)OCc1c(COC(C)=O)[n+](=O)c2ccccc2n1[O-]
inactive: activity change, negative = inhibition [1] 8.53% | activity change, negative = inhibition [2] -3.2% | activity, negative = inhibition [3] 0.487% | Potency [4] > 20.6 µM

N#CCCN(CCC#N)c1nnc(-c2ccccc2)s1
inactive: activity change, negative = inhibition [1] 8.96% | activity change, negative = inhibition [2] -5.89% | activity, negative = inhibition [3] 1.66% | Potency [4] > 20.6 µM

Cc1ccc2[nH]c3c(c2c1)CN(C(=O)CN1CC(C)OC(C)C1)CC3 (stereo not given)
inactive: activity change, negative = inhibition [1] -2.87% | activity change, negative = inhibition [2] -2.75% | activity, negative = inhibition [3] 2.26% | Potency [4] > 20.6 µM

CC(=O)OC12CC3CC(C1)C(=NO)C(C3)C2
inactive: activity change, negative = inhibition [1] 9.34% | activity change, negative = inhibition [2] 1.23% | activity, negative = inhibition [3] 13.8% | Potency [4] > 20.6 µM

O=C(Nc1ccccn1)NC(C(F)(F)F)C(F)(F)F
inactive: activity change, negative = inhibition [1] -3.59% | activity change, negative = inhibition [2] 6.68% | activity, negative = inhibition [3] -3.68% | Potency [4] > 20.6 µM

Cc1cccc(N)c1SC1CCCCC1O (stereo not given)
inactive: activity change, negative = inhibition [1] -3.66% | activity change, negative = inhibition [2] -1.33% | activity, negative = inhibition [3] 2.62% | Potency [4] > 20.6 µM

Cc1c(C(Nc2ccccn2)c2ccccc2)c(=O)n(-c2ccccc2)n1C (stereo not given)
inactive: activity change, negative = inhibition [1] -3.17% | activity change, negative = inhibition [2] 2.74% | activity, negative = inhibition [3] 8.77% | Potency [4] > 20.6 µM

COc1cccc(C2/C(=C(/O)c3ccc(C)cc3)C(=O)C(=O)N2Cc2ccco2)c1 (stereo not given)
inactive: activity change, negative = inhibition [1] 2.99% | activity change, negative = inhibition [2] -8.9% | activity, negative = inhibition [3] -9.32% | Potency [4] > 20.6 µM

CC1(C)CC(NC(=O)C23CCC(C)(/C(=N/O)C2)C3(C)C)CC(C)(C)N1 (stereo not given)
inactive: activity change, negative = inhibition [1] 1.22% | activity change, negative = inhibition [2] 10.5% | activity, negative = inhibition [3] 0.446% | Potency [4] > 20.6 µM

Cc1c(/C(O)=C2\C(=O)C(=O)N(CCN(C)C)C2c2cccnc2)cnn1-c1ccccc1 (stereo not given)
inactive: activity change, negative = inhibition [1] 1.75% | activity change, negative = inhibition [2] 9.15% | activity, negative = inhibition [3] 0.0911% | Potency [4] > 20.6 µM

CCOc1cccc(-c2nnc3sc(-c4ccc(C)cc4)nn23)c1
inactive: activity change, negative = inhibition [1] 18.5% | activity change, negative = inhibition [2] -19.6% | activity, negative = inhibition [3] 24.1% | Potency [4] > 20.6 µM

O=C(c1ccc(=O)oc1)N1CCN(c2ccc(F)cc2)CC1
inactive: activity change, negative = inhibition [1] 2.08% | activity change, negative = inhibition [2] -11.6% | activity, negative = inhibition [3] -4.16% | Potency [4] > 20.6 µM

CN1CCc2c(n(CC(O)CN3C(=O)c4ccccc4S3(=O)=O)c3ccccc23)C1=O (stereo not given)
inactive: activity change, negative = inhibition [1] 27.1% | activity change, negative = inhibition [2] 6.52% | activity, negative = inhibition [3] -6.51% | Potency [4] > 20.6 µM
